Assay results from PubChem BioAssay (NCATS).
Values joined by “and” are separate entries in the source; they are usually repeats but may differ in a detail not shown here. Equal values may be shown once. Results filed as inconclusive are left out. A call without a number means that no potency is given here. Active and inactive are the calls of the source. Calls follow the shape of the dose curve; as a rule, active = well fitted inhibition curve with a large enough effect; inconclusive = small, poorly fitted or top-dose-only effect; inactive = flat fitted curve, though single readings scatter.

Target: Voltage-gated inwardly rectifying potassium channel KCNH2 (Homo sapiens) (UniProt Q12809)
Experiment: qHTS Assay for Small Molecule Inhibitors of the Human hERG Channel Activity (AID 588834);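 also: lower thallium flux fluorescence means stronger hERG block; nearly all actives have a fitted effect of over 50% in size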
Conditions: U2OS BacMam hERG, FluxOR thallium flux fluorescence; series mostly up to 46.1 µM
From the text: NIH Chemical Genomics Center [NCGC]
National Institutes of Environmental Health Sciences [NIEHS]
National Toxicology Program [NTP]
We have developed a 1536-well cell-based assay for quantitative high throughput screening (qHTS) to determine in vitro hERG channel blockage as a measure of cardio toxicity with small molecules. This particular assay uses the U2OS cell line which is derived from human osteosarcoma.
NCGC Assay Protocol Summary:
HERG assay (FluxORTM thallium flux assay) was initially developed by Invitrogen/Molecular Probes, and then miniaturized into 1536-well plate in a homogeneous format by NCGC. This assay measures the activity of potassium channel using thallium dye (FluxOR) flux as surrogate measurement for potassium into the cells with a FDSS-7000 kinetic plate reader (Hamamatsu Corp., Hamamatsu City, Japan). The hERG ion channel is transduced into mammalian cells (U2OS) using a baculovirus (Bacmam) construct harboring the hERG K+ ion channel. So far we screened LOPAC1280 library (Sigma), the NTP collection of 1408 compounds, and the NCGC Pharmaceutical Collection (NPC), in which many well defined HERG blockers are present. The rank order potencies of many of these compounds are similar to that of other HERG assays (membrane potential, Rb+ flux, patch clamp, etc). This quick and homogeneous assay is also found to be sensitive, specific, and robust.
Using the FluxORTM thallium flux assay, the activity of potassium channel using thallium dye (FluxOR) flux as surrogate measurement for potassium into the cells was measured in the U2OS cell line transduced with hERG K+ ion channel using a baculovirus (Bacmam) using Opti-MEM medium (Invitrogen) containing 2% fetal calf serum (FCS, HyCone) following loading buffer addition, compound treatment for around 10 minutes and finally adding stimulation buffer. The assay was performed in black clear Kalypsys 1536-well plates. In the screen, Astemizole was used as positive controls. Library compounds were measured for their ability to cause hERG channel blockage in the cell line, as reflected by a decrease in fluorescence intensity, in a concentration-dependent manner. […] AC50 values were determined from concentration-response data modeled with the standard Hill equation.
qHTS protocol for hERG-U2OS cellular assay
[Step] [Parameter] [Value] [Description]
1. Day 1: Replace medium in 70-80% confluent T225 flask with 2.5 mL of hERG-BacMam virus plus 12.5 mL of phosphate buffered saline (PBS) (corresponding roughly to a multiplicity of infection ratio of 100 virus particles/cell)
2. Incubation: 4 hrs @ room Temperature in Dark
3. Reagent; Remove virus; wash once with 25 ml DPBS
4. Reagent; 35 ml culture medium
5. Incubation; 37 °C overnight
6. Day2: Reagent; 3 uL; 2000 U2OS cells/well
7. Time; 4 hr; 37 °C incubation
8. Loading buffer; 1 uL; 0.7X;
9. Incubation: 1hr @ RT in Dark.
12. Time; 10min; 37 °C incubation
13. Read fluorescence Intensity on FDSS for 10 Sec with 1 sec interval
14. Reagent; 1 uL; stimulation buffer
15. Read fluorescence Intensity on FDSS for 2 min with 1 sec interval
16. Detection; Fluorescence Intensity; FDSS
Potency is read from the fitted curve at half-maximal effect.

Chain of Voltage-gated inwardly rectifying potassium channel KCNH2 (Homo sapiens) (Q12809 whole entry, looked up): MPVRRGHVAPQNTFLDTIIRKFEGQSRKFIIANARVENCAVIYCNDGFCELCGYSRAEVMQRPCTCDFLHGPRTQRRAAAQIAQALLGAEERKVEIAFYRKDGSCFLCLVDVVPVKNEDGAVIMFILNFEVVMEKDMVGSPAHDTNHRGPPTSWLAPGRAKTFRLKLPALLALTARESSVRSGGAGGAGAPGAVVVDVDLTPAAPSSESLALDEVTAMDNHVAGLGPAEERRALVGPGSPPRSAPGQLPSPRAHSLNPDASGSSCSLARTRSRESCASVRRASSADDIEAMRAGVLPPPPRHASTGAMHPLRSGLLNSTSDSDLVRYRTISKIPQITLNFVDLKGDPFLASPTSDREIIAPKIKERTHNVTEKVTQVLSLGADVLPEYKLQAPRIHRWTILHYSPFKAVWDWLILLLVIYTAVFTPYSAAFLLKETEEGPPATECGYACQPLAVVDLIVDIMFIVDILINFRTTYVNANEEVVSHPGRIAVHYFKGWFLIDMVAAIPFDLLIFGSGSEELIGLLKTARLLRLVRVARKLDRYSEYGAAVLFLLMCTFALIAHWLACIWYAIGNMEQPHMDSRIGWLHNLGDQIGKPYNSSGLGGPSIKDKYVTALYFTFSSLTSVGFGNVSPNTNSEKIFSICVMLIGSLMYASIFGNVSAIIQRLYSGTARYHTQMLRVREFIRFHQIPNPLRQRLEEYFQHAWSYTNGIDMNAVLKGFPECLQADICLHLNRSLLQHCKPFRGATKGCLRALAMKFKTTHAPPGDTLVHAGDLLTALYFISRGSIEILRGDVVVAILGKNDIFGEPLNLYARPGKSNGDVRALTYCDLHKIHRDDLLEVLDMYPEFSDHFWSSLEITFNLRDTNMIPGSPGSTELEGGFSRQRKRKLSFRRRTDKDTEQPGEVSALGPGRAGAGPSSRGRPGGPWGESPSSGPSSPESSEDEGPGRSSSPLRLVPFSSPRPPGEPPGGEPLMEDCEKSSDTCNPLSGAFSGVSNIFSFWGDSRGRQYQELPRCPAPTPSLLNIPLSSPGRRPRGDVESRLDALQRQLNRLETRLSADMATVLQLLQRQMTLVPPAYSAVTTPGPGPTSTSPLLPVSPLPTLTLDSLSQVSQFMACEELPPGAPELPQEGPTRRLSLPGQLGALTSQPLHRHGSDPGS

SMILES	Potency
CC(=O)[C@H]1CCC2C3CC[C@H]4C[C@H](O)CC[C@]4(C)C3CC[C@@]21C (stereo not given in full)	inactive
CC[C@@H]1C(=O)OC[C@@H]1Cc1cncn1C	inactive
Cc1c(C(=O)c2cccc3ccccc23)c2cccc3c2n1[C@H](CN1CCOCC1)CO3	6.31 µM (active)
C[N+]1(C)C2CCC1CC(OC(=O)C(CO)c1ccccc1)C2 (stereo not given)	inactive
CNCCc1c[nH]c2ccc(O)cc12	inactive
CC(C)(c1ccc(O)cc1)c1ccc(O)cc1	inactive
O=[N+]([O-])/N=C1\NCCN1Cc1ccc(Cl)nc1	inactive
CCCCc1ccc(C(=O)O)nc1	inactive
NCCc1c[nH]c2ccccc12	inactive
O=C(O)Cc1cnc[nH]1	inactive
COC(=O)c1cncn1C(C)c1ccccc1 (stereo not given)	inactive
CC[C@@]1(O)C(=O)OCc2c1cc1n(c2=O)Cc2cc3ccccc3nc2-1	inactive
COc1ccc2c(c[n+](C)c3c4cc5c(cc4ccc23)OCO5)c1OC	inactive
COc1ccc(C(c2ccc(OC)cc2)C(Cl)(Cl)Cl)cc1	10 µM (active) and 22.4 µM (active)
CN[C@@H](C)[C@H](O)c1ccccc1	inactive
O=[N+]([O-])c1c2ccccc2cc2ccccc12	inactive
CCCN(CCC)[C@@H]1CCc2ccc(O)cc2C1	2.51 µM (active)
c1cc2ccc3cccc4ccc(c1)c2c34	inactive
COc1cc(C(O)CN)ccc1O (stereo not given)	inactive
O=[N+]([O-])c1ccc([As](=O)(O)O)cc1	inactive

SMILES	Potency
CC(Cc1ccc(O)cc1)NCC(O)c1cc(O)cc(O)c1 (stereo not given)	inactive
CN[C@@H]1C[C@@H](c2ccc(Cl)c(Cl)c2)c2ccccc21	12.6 µM (active)
Cn1cnc(CCN)c1	inactive
C=CC(=O)NCNC(=O)C=C	inactive
CN(C)NC(=O)CCC(=O)O	inactive
Oc1ccc2c3c1O[C@H]1c4[nH]c5c(c4C[C@@]4(O)[C@@H](C2)N(CC2CC2)CC[C@]314)C[C@@]1(O)[C@H]2Cc3ccc(O)c4c3[C@@]1(CCN2CC1CC1)[C@H]5O4	inactive
C[C@]12CCC(=O)C(O)=C1CC[C@@H]1[C@H]3CCC(=O)[C@@]3(C)CC[C@@H]12	inactive
Cc1nccc2c1[nH]c1ccccc12	inactive
CN(C)[C@@H]1C(=O)C(C(N)=O)=C(O)[C@@]2(O)C(=O)C3=C(O)c4c(O)cccc4[C@@](C)(O)[C@H]3[C@H](O)[C@@H]12	inactive
CCCCC(CC)COC(=O)c1ccccc1C(=O)OCC(CC)CCCC (stereo not given)	inactive
CC(C)Oc1cccnc1N(C)C1CCN(Cc2ccccc2)CC1	6.31 µM (active)
CNCCc1ccc(O)c(O)c1	inactive
O=C(O)COc1ccccc1	inactive
NCCc1c[nH]c2ccc(O)cc12	inactive
CCCN1CCC[C@H](c2cccc(O)c2)C1	inactive
NC1=NC(=O)N2CC12 (stereo not given)	inactive
O=C(O)CC[N+](=O)[O-]	inactive
C[C@@H](N)Cc1cnc[nH]1	inactive
NC(N)=NOCCC(N)C(=O)O (stereo not given)	inactive
O=[N+]([O-])c1c(Cl)c(Cl)cc(Cl)c1Cl	inactive
